According to PMC5700166:

Key:
Assay in all cases: protein-binding microarray (PBM); PBM: ~300 nM protein, 6 mM HEPES pH 7.8, 80 mM KCl, 0.5 mM EDTA, 0.5 mM EGTA, 6% glycerol, 35 ng/ul poly-dIdC, 1% milk, 1 h, room temperature; Ap Aiptasia and Nv Nematostella (sea anemones) / Co Capsaspora / Aq Amphimedon (sponge) / Dm Drosophila / Hu human; RHD is the Rel homology domain; high values mean tight binding
Settings in all cases: dsDNA, one strand shown
GST-Ap-NF-kB RHD = molecular target: T1, GST-Ap-NF-kB RHD (Exaiptasia pallida (Aiptasia), UniProt A0A913YAJ5 2-422)
T1 sequence: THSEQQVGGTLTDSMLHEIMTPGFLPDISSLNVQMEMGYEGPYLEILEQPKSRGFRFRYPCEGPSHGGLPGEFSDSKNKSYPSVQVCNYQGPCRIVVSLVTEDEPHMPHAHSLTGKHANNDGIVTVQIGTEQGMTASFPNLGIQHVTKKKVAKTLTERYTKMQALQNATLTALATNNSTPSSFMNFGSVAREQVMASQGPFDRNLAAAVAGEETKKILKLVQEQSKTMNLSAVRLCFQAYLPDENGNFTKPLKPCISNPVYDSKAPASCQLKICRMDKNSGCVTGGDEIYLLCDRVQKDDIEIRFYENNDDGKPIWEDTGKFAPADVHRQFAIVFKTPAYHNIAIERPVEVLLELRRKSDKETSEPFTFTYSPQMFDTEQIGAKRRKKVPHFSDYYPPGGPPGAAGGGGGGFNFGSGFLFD

[1] = molecular target: T2, GST-Nv-NF-kB (Cys allele) (Nematostella vectensis, UniProt E5G601 2-411)
T2 sequence: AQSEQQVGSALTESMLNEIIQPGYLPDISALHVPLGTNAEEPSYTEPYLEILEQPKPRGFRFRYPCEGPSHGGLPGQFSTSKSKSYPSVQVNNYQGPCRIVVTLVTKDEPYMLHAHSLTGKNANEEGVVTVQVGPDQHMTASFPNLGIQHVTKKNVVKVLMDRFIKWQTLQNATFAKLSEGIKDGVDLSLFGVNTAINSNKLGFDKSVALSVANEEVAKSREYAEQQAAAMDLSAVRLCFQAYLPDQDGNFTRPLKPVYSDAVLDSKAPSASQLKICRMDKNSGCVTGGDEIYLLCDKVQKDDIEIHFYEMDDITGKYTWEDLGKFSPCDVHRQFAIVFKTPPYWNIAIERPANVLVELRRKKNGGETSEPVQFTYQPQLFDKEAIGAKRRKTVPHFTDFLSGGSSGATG

GST-Co-NF-kB = molecular target: T3, GST-Co-NF-kB (Capsaspora owczarzaki, UniProt F1ARL5 200-546)
T3 sequence: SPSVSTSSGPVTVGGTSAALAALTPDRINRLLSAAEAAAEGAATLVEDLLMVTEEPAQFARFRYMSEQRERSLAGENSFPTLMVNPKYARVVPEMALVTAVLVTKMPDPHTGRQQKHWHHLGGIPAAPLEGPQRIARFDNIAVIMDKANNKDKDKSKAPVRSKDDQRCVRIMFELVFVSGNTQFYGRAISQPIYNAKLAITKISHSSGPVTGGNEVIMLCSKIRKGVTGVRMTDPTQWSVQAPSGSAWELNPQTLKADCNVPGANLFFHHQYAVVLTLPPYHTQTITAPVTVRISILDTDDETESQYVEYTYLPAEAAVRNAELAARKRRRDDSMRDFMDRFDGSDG

GST-Dm-Relish = molecular target: T4, GST-Dm-Relish (Drosophila melanogaster, UniProt Q94527 99-473)
T4 sequence: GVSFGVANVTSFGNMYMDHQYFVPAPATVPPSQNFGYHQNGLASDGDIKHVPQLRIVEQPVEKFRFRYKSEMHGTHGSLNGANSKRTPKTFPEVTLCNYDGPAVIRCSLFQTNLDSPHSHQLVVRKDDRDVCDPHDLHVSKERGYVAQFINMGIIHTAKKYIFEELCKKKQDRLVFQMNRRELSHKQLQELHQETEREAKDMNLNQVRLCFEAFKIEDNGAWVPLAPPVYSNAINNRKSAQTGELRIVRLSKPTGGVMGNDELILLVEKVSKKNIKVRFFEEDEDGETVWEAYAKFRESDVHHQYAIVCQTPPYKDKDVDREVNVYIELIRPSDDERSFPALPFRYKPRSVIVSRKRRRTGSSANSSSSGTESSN

GST-Aq-NF-kB = molecular target: T5, GST-Aq-NF-kB (Amphimedon queenslandica, UniProt A9Y5G7 2-389)
T5 sequence: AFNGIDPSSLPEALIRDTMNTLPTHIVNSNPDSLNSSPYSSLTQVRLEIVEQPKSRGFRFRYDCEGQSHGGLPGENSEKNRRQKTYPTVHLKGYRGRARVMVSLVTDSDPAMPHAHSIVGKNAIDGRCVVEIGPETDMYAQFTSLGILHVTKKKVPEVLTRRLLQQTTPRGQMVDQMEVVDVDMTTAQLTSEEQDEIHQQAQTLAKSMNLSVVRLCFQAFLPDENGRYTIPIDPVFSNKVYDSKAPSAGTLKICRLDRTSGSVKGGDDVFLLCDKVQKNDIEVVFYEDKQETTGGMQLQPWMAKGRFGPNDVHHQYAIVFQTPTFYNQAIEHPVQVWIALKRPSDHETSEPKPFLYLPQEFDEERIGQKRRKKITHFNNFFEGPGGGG

Sequence	binding signal (GST-Ap-NF-kB RHD)	binding signal [1]	binding signal (GST-Co-NF-kB)	binding signal (GST-Dm-Relish)	binding signal (GST-Aq-NF-kB)
CCGATTAACATCAGAAATCCCGCTGATGTTAATCGGGTCTTGATTCGCTTGACGCTGCTG	3.54 z-score	2.85 z-score	1.57 z-score	4.94 z-score	3.08 z-score
CCGATTAACATCAGGGAATTCGATGATGTTAATCGGGTCTTGATTCGCTTGACGCTGCTG	3.01 z-score	3.99 z-score	2.25 z-score	1.66 z-score	3.01 z-score
CCGATTAACATCAGGGTTTTTTATGATGTTAATCGGGTCTTGATTCGCTTGACGCTGCTG	4.39 z-score	5.06 z-score	1.36 z-score	5.89 z-score	6.24 z-score
CCGATTAACATCAATCTACCCCCTGATGTTAATCGGGTCTTGATTCGCTTGACGCTGCTG	4.86 z-score	3.1 z-score	7.41 z-score	2.3 z-score	3.68 z-score
CCGATTAACATCAAAAACTCCCATGATGTTAATCGGGTCTTGATTCGCTTGACGCTGCTG	4.22 z-score	5.15 z-score	2.58 z-score	5.66 z-score	5.3 z-score
CCGATTAACATCAAAATTCCCGGTGATGTTAATCGGGTCTTGATTCGCTTGACGCTGCTG	4.57 z-score	5.96 z-score	5.57 z-score	6.54 z-score	5.5 z-score
CCGATTAACATCAGGGGCGCCCCTGATGTTAATCGGGTCTTGATTCGCTTGACGCTGCTG	7.03 z-score	5.37 z-score	3 z-score	6.07 z-score	8.59 z-score
CCGATTAACATCAGGGAGTTACCTGATGTTAATCGGGTCTTGATTCGCTTGACGCTGCTG	4.03 z-score	5.22 z-score	2.38 z-score	7.17 z-score	7.22 z-score
CCGATTAACATCAGGAGACTCCCTGATGTTAATCGGGTCTTGATTCGCTTGACGCTGCTG	2.16 z-score	2.35 z-score	1.37 z-score	1.79 z-score	5.19 z-score
CCGATTAACATCAAGGGGGTGACTGATGTTAATCGGGTCTTGATTCGCTTGACGCTGCTG	4.68 z-score	3.59 z-score	3.04 z-score	2.43 z-score	4.26 z-score
CCGATTAACATCAAAAAATGCCCTGATGTTAATCGGGTCTTGATTCGCTTGACGCTGCTG	2.08 z-score	3.03 z-score	1 z-score	3.67 z-score	4.05 z-score
CCGATTAACATCAGGGGATAAAATGATGTTAATCGGGTCTTGATTCGCTTGACGCTGCTG	4.6 z-score	5.11 z-score	7.5 z-score	3.31 z-score	4.05 z-score
CCGATTAACATCAGGGAATGACCTGATGTTAATCGGGTCTTGATTCGCTTGACGCTGCTG	2.15 z-score	3.16 z-score	1.03 z-score	3.4 z-score	5.79 z-score
CCGATTAACATCAAGGGATTTCCTGATGTTAATCGGGTCTTGATTCGCTTGACGCTGCTG	5.46 z-score	5.12 z-score	1.32 z-score	7.74 z-score	6.44 z-score
CCGATTAACATCAAATTCCCAAATGATGTTAATCGGGTCTTGATTCGCTTGACGCTGCTG	1.72 z-score	3.62 z-score	2.55 z-score	4.57 z-score	2.31 z-score
CCGATTAACATCAGATCTTCCCCTGATGTTAATCGGGTCTTGATTCGCTTGACGCTGCTG	4.63 z-score	6.25 z-score	7.3 z-score	4.83 z-score	6.29 z-score
CCGATTAACATCAAAAATTGCCCTGATGTTAATCGGGTCTTGATTCGCTTGACGCTGCTG	1.25 z-score	1.84 z-score	1.78 z-score	1.5 z-score	2.99 z-score
CCGATTAACATCACGGACTCCCCTGATGTTAATCGGGTCTTGATTCGCTTGACGCTGCTG	5.18 z-score	3.32 z-score	3.37 z-score	6.19 z-score	4.33 z-score
CCGATTAACATCACCAAAATCCCTGATGTTAATCGGGTCTTGATTCGCTTGACGCTGCTG	3.22 z-score	2.45 z-score	1.36 z-score	5.42 z-score	2.86 z-score
CCGATTAACATCAACTCCCCCCATGATGTTAATCGGGTCTTGATTCGCTTGACGCTGCTG	5.39 z-score	4.1 z-score	6.49 z-score	4.31 z-score	4.72 z-score
CCGATTAACATCAGGCTATCCCCTGATGTTAATCGGGTCTTGATTCGCTTGACGCTGCTG	4.44 z-score	3.67 z-score	2.18 z-score	3.3 z-score	4.81 z-score
CCGATTAACATCAGGGATAACCCTGATGTTAATCGGGTCTTGATTCGCTTGACGCTGCTG	3.63 z-score	3.77 z-score	1.82 z-score	4.42 z-score	6.12 z-score
CCGATTAACATCAGGGAATCCTATGATGTTAATCGGGTCTTGATTCGCTTGACGCTGCTG	3.36 z-score	4.16 z-score	2.52 z-score	7.42 z-score	4.15 z-score
CCGATTAACATCACAGGGAAAAATGATGTTAATCGGGTCTTGATTCGCTTGACGCTGCTG	2.81 z-score	4.49 z-score	5.03 z-score	1.6 z-score	3.9 z-score
CCGATTAACATCAGGGGGTAACCTGATGTTAATCGGGTCTTGATTCGCTTGACGCTGCTG	6.07 z-score	3.41 z-score	5.91 z-score	3.94 z-score	5.48 z-score
